Laboratory results from PubChem BioAssay AID2284188 (EPA ToxCast).
Calls of active or inactive are those of the source. Rule for the calls: active = hit-call score of the fitted dose curve at least 0.9, where 1 is the maximum; inactive = score below 0.9.

Target: Voltage-dependent L-type calcium channel subunit alpha-1C (Rattus norvegicus) (UniProt P22002)
Experiment: ERF_FR_IC_rCACNA1C_Diltiazem: Eurofins (ERF) Calcium Ion Channel Binding (Diltiazem Site) LeadHunter Assay for rat Cav1.2 (L-type)
Description: ERF_FR_IC_rCACNA1C_Diltiazem is a biochemical, single-readout assay that uses extracted gene-proteins in a cell-free assay. Measurements were taken 2 hour after chemical dosing in a 96-well plate. See Cav1.2 (L-type) Rat Calcium Ion Channel Binding (Diltiazem Site) Assay, Cerep.ERF_FR_IC_rCACNA1C_Diltiazem is an assay component calculated from the ERF_FR_IC_rCACNA1C_Diltiazem assay. It is designed to measure radioligand binding using a type of binding reporter as detected by scintillation counting with radiometry technology.Data from the assay component ERF_FR_IC_rCACNA1C_Diltiazem was analyzed at the assay endpoint, ERF_FR_IC_rCACNA1C_Diltiazem, in the positive analysis fitting direction relative to DMSO as the negative control and baseline of activity. Using a type of binding reporter, loss-of-signal activity can be used to understand changes in binding as they relate to gene CACNA1C. To generalize the intended target to other relatable targets, this assay endpoint is annotated to the ion channel intended target family, where the subfamily is voltage gated (Calcium).
Rat cells are incubated for 120 minutes at room temprature with [3H]diltiazem (15 nM) as substrate and Papaverine as control inhibitor. Test Sample Requirements: Minimum for 1) Screen: 60 ul of 10 mM stock -OR- 1 mg (pre-weighed) for 10 uM final testing. […]

Chain of Voltage-dependent L-type calcium channel subunit alpha-1C (Rattus norvegicus) (P22002 whole entry, looked up): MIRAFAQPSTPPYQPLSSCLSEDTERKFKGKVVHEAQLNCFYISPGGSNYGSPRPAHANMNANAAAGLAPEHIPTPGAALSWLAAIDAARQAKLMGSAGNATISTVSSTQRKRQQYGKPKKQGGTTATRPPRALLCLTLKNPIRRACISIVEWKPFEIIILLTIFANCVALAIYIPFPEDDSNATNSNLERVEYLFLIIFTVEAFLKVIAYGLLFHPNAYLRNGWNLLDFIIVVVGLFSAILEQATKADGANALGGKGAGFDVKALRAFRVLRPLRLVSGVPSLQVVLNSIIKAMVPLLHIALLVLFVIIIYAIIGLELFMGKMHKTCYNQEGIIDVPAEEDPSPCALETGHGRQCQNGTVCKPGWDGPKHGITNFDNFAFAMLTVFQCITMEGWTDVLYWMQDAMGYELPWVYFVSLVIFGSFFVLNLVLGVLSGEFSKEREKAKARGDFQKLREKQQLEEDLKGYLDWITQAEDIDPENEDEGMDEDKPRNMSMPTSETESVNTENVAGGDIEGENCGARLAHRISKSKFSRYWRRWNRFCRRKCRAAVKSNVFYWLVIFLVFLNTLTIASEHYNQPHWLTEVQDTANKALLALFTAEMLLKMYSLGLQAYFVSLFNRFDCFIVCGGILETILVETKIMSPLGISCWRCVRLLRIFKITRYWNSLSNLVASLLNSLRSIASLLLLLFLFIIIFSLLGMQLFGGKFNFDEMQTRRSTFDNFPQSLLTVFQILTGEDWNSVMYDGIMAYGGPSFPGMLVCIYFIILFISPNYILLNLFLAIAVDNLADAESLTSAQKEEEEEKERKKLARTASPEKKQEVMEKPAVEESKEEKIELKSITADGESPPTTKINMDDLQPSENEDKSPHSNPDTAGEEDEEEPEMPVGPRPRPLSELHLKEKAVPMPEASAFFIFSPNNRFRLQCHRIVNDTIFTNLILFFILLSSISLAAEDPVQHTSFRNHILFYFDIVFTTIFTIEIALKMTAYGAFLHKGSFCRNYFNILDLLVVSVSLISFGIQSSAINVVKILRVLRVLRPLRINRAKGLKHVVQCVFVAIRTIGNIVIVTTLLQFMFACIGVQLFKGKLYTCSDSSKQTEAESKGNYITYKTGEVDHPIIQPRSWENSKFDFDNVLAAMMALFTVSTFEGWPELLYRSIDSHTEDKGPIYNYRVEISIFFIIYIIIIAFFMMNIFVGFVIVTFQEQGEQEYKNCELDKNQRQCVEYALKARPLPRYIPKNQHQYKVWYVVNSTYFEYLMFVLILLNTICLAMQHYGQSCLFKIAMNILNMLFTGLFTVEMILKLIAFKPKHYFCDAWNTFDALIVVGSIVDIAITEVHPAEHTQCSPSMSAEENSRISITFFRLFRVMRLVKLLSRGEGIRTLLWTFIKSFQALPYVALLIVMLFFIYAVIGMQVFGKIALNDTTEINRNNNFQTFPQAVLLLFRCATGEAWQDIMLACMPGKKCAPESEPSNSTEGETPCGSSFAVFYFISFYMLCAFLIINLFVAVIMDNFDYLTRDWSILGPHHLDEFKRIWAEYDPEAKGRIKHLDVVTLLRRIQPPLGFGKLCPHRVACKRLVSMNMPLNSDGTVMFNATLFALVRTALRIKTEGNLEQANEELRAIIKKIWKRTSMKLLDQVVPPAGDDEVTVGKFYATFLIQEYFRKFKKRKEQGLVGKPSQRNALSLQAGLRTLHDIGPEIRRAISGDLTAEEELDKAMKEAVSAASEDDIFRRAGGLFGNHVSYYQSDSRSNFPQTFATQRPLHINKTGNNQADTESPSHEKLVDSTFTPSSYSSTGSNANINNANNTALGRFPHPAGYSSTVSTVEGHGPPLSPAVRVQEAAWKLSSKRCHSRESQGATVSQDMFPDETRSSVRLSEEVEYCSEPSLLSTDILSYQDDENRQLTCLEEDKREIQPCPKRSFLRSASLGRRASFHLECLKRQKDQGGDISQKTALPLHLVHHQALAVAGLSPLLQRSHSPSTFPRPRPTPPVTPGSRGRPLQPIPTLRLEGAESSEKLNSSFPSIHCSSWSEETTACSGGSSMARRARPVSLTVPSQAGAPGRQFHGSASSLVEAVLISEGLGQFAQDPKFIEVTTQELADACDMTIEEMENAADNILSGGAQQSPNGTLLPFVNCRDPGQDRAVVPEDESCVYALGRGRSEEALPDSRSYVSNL

Row | SMILES | AC50
1 | O=C(/C=C/c1ccc(O)cc1)CC(=O)/C=C/c1ccc(O)cc1 | 3.46 µM (active)
